Experimental data as given in the supplement of paper PMC8728848.
This is one part of a sample in which the strongest signals are shown more often than they occur.

Tests used:
Assay in all cases: glycan array binding signal (z-score within array); higher = stronger binding
Details in all cases: glycan notation: IUPAC condensed, linker removed
Gal3S6S(b1-4)GlcNAc = target: Gal3S6S(b1-4)GlcNAc
How it was run: (§1)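 Arrays were curated from the Consortium for Functional Glycomics database, 3228 in total, and kept only where the protein sequence was available. Binding is expressed as a within-array Z-score. This score was averaged across arrays of the same protein sequence at different concentrations or buffers and across linkers, and negative values can be read as non-binding.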

Gal6S(b1-4)GlcNAc6S = target: Gal6S(b1-4)GlcNAc6S
How it was run: as §1

[1] = target: Glc(a1-4)Glc(a1-4)Glc(a1-4)Glc
How it was run: as §1

GlcA(b1-3)GlcNAc = target: GlcA(b1-3)GlcNAc
How it was run: as §1

[2] = target: GlcA3S(b1-3)Gal(b1-4)GlcNAc(b1-2)Man
How it was run: as §1

[3] = target: GlcNAc(a1-4)Gal(b1-3)GlcNAc
How it was run: as §1

[4] = target: GlcNAc(a1-4)Gal(b1-4)GalNAc
How it was run: as §1

[5] = target: GlcNAc(a1-4)Gal(b1-4)GlcNAc
How it was run: as §1

[6] = target: GlcNAc(a1-4)Gal(b1-4)GlcNAc(b1-3)Gal(b1-4)Glc
How it was run: as §1

[7] = target: GlcNAc(a1-4)Gal(b1-4)GlcNAc(b1-3)Gal(b1-4)GlcNAc
How it was run: as §1

[8] = target: GlcNAc(a1-4)Gal(b1-4)GlcNAc(b1-3)Gal(b1-4)GlcNAc(b1-3)Gal(b1-4)GlcNAc
How it was run: as §1

[9] = target: GlcNAc(a1-4)Gal(b1-4)GlcNAc(b1-3)Gal(b1-4)[Fuc(a1-3)]GlcNAc(b1-3)Gal(b1-4)[Fuc(a1-3)]GlcNAc
How it was run: as §1

[10] = target: GlcNAc(b1-3)[GlcNAc(b1-6)]Gal(b1-4)GlcNAc
How it was run: as §1

[11] = target: GlcNAc(b1-6)Gal(b1-4)GlcNAc
How it was run: as §1

Kdn(a2-3)Gal(b1-3)GlcNAc = target: Kdn(a2-3)Gal(b1-3)GlcNAc
How it was run: as §1

[12] = target: Man(a1-2)Man(a1-3)[Man(a1-2)Man(a1-6)]Man(a1-6)[Man(a1-2)Man(a1-2)Man(a1-3)]Man(b1-4)GlcNAc(b1-4)GlcNAc
How it was run: as §1

[13] = target: Neu5Ac(a2-3)Gal(b1-3)GlcNAc(b1-2)[Neu5Ac(a2-3)Gal(b1-3)GlcNAc(b1-4)]Man(a1-6)[Neu5Ac(a2-3)Gal(b1-3)GlcNAc(b1-2)Man(a1-3)]Man(b1-4)GlcNAc(b1-4)GlcNAc
How it was run: as §1

[14] = target: Neu5Ac(a2-3)Gal(b1-3)[Fuc(a1-4)]GlcNAc(b1-3)Gal(b1-4)[Fuc(a1-3)]GlcNAc
How it was run: as §1

[15] = target: Neu5Ac(a2-3)Gal(b1-4)GlcNAc(b1-2)Man(a1-3)[Neu5Ac(a2-6)Gal(b1-4)GlcNAc(b1-2)Man(a1-6)]Man(b1-4)GlcNAc(b1-4)GlcNAc
How it was run: as §1

[16] = target: Neu5Ac(a2-3)Gal(b1-4)GlcNAc(b1-3)Gal(b1-4)GlcNAc(b1-3)GalNAc
How it was run: as §1

[17] = target: Neu5Ac(a2-3)Gal6S(b1-4)GlcNAc
How it was run: as §1

Neu5Ac(a2-6)Gal = target: Neu5Ac(a2-6)Gal
How it was run: as §1

[18] = target: Neu5Ac(a2-8)Neu5Ac(a2-3)[GalNAc(b1-4)]Gal(b1-4)Glc
How it was run: as §1

[19] = target: Neu5Gc(a2-3)Gal(b1-4)GlcNAc
How it was run: as §1

[20] = target: Neu5Gc(a2-6)Gal(b1-4)GlcNAc
How it was run: as §1

[21] = target: Neu5Gc(a2-8)Neu5Ac(a2-3)Gal(b1-4)GlcNAc
How it was run: as §1

[22] = target: Neu5Gc(a2-8)Neu5Gc(a2-3)Gal(b1-4)GlcNAc(b1-3)Gal(b1-4)GlcNAc
How it was run: as §1

B1: rEtpA (Escherichia coli) (protein)
chain: MNRIYKLKFDKRRNELVVVSEITTGVGNAKATGSVEGEKSPRRGVRAMALSLLSGMMIMAHPAMSANLPTGGQIVAGSGSIQTPSGNQMNIHQNSQNMVANWNSFDIGKGNTVQFDQPSSSAVALNRVVGGGESQIMGNLKANGQVFLVNPNGVLFGEGASVSTSGFVASTRDIKNDDFMNRRYTFSGGQKAGAAIVNQGELTTNAGGYIVLAADRVSNSGTIRTPGGKTVLAASERITLQLDNGGLMSVQVTGDVVNALVENRGLVSARDGQVYLTALGRGMLMNTVLNVSGVVEASGMHRQDGNIVLDGGDSGVVHLSGTLQADNASGQGGKVVVQGKNILLDKGSNITATGGQGGGEVYVGGGWQGKDSNIRNADKVVMQGGARIDVSATQQGNGGTAVLWSDSYTNFHGQISAKGGETGGNGGRVETSSHGNLQAFGTVSASAKKGKAGNWLLDSADITIVNGSNVSKTETTQSPPHTQFAPTAAGSAVSNTSINNRLNNGTSVTILTHRTRTGTAQGGNITVNAAINKSNGSDVNLTLQAGGNITVNNSITSTEGKLNVNLSGARTSNGSITISNNANITTNGGDITVGTTNTSNRVNISINNTTLNASNGNIQLTGTGTDSGILFAGNNRLTASNIALTGNSTSGNAINLTGTATLNATNNITLTGSSTSGNAINLKGNNTLTASNITLTGESTSGNAINLTDTTGTTTLNATNNITMQGTRVQIKHSNITAGNFALNATVAGSEISNTTLTATNNINLAAKTNSASSGVYLKDARITSTNGSITANGTATANGKATHLDGNVTLNASNGRIKLTGNGHGSASGILFAGNNRLTASNIALTGNSTSGNAINLTGTATLNATNDITLTGSSTSGNAINLTGTATLNATNNITLTGSSTSGNAINLKGNNTLTASNITLTGESTSGNAINLTDTTGTTTLNATNNITMQGTRVQIKHSNITAGNFALNATVAGSEISNTTLTATNNINLAAKTNSASSGVYLKDARITSTNGSITANGTATANGKATHLDGNVTLNASNGRIKLTGNGHGSASGILFAGNNRLTASNIALTGNSTSGNAINLTGTATLNATNDITLTGSSTSGNAINLTGTATLNATNNITLTGSSTSGNAINLKGNNTLTASNITLTGESTSGNAINLTDTTGTTTLNATNNITMQGTRVQIKHSNITAGNFALNATVAGSEISNTTLTATNNINLAAKTNSASSGVYLKDARITSTNGSITANGTATANGKATHLDGNVTLNASNGRIKLTGNGHGSASGILFAGNNRLTASNIALTGNSTSGNAINLTGTATLNATNDITLTGSSTSGNAINLTGTATLNATNNITLTGSSTSGNAINLKGNNTLTASNITLTGESTSGNAINLTDTTGTTTLNATNNITMQGTRVQIKHSNITAGNFALNATVAGSEISNTTLTATNNINLAAKTNSASSGVYLKDARITSTNGSITTNGTATANGKATHLDGNVTLNASNGRIKLTGNGHGSASGILFAGNNRLTASNIALTGNSTSGNAINLTGTATLNATNDITLTGSSTSGNAINLTGTATLNATNNITLTGSSTSGNAINLKGNNTLTASNITLTGESTSGNAINLTDTTGTTTLNATNNITMQGTRVQIKHSNITAGNFALNATVAGSEISNTTLTATNNINLAAKTNSASSGVYLKDARITSTNGSITANGTAPANDNATYLDGNVTLNASNGSIKLTGNGNGSTSGILFAGNNTLTASNITLTGNSEVYWQKLGPEQKLISEEDLNSAVDHHHHHH
glycan array binding signal (z-score) (Gal3S6S(b1-4)GlcNAc): -0.028
glycan array binding signal (z-score) (Gal6S(b1-4)GlcNAc6S): 0.353
glycan array binding signal (z-score) [1]: 1.05
glycan array binding signal (z-score) (GlcA(b1-3)GlcNAc): -0.337
glycan array binding signal (z-score) [2]: -0.154
glycan array binding signal (z-score) [3]: 2.45
glycan array binding signal (z-score) [4]: 10.8
glycan array binding signal (z-score) [5]: 5.29
glycan array binding signal (z-score) [6]: 4.48
glycan array binding signal (z-score) [7]: 7.75
glycan array binding signal (z-score) [8]: 10.9
glycan array binding signal (z-score) [9]: 6.35
glycan array binding signal (z-score) [10]: -0.354
glycan array binding signal (z-score) [11]: -0.395
glycan array binding signal (z-score) (Kdn(a2-3)Gal(b1-3)GlcNAc): 0.581
glycan array binding signal (z-score) [12]: -0.275
glycan array binding signal (z-score) [13]: -0.163
glycan array binding signal (z-score) [14]: -0.21
glycan array binding signal (z-score) [15]: -0.305
glycan array binding signal (z-score) [16]: -0.38
glycan array binding signal (z-score) [17]: 0.188
glycan array binding signal (z-score) (Neu5Ac(a2-6)Gal): 8.28
glycan array binding signal (z-score) [18]: 0.026
glycan array binding signal (z-score) [19]: -0.194
glycan array binding signal (z-score) [20]: 0.192
glycan array binding signal (z-score) [21]: -0.108
glycan array binding signal (z-score) [22]: -0.353
